The results in this text go back to PubChem BioAssay (NCI).

This is part of a sample that, as a whole, favours compounds with a hit. Of some 79,000 tested, about 15% had one in any assay. Active and inactive are the calls of the source. Cut-off read from the data, not from the text of the source: active = growth inhibition above about 70%; inactive = the rest.

A short description of the assay: NCI Yeast Anticancer Drug Screen. Data for the bub3 strain (AID 167). The note with it: S. cerevisiae bub3 mutant strain, at 50.0 µM, active compounds read high. In a few lines:
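Whole-cell yeast assay. The mutant strain was incubated with compounds, and growth inhibition was determined by comparison with vehicle-treated cells.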
In the case of `COC(=O)n1sc(SC)nc1=N`, the growth inhibition was -17.1% (inactive). Then `CC(=O)CC(=O)Nc1cccc(C)c1`, with 16.2% (inactive); and `Cc1ccc(S(=O)(=O)N(Cc2cccc([N+](=O)[O-])c2)c2ccc(C(=O)O)cc2)cc1`, with 5.95% (inactive); and `COC(=O)/C=C(\S/C=C(/c1ccccc1)N1CCn2c(C(=O)c3ccccc3)c(C(=O)OC)c(C(=O)OC)c21)C(=O)OC`, with 54.1% (inactive). Consider `CCN(CC)C(=O)C1(C)NS(=O)(=O)c2ccccc2C1=O` (stereo not given), for which the growth inhibition was -10.8% (inactive). Then `CC12CCC(=O)C=C1CCC1C2C(=O)CC2(C)C1CCC2(O)C(=O)Cn1c(=O)[nH]cc(F)c1=O` (stereo not given), with -0.85% (inactive); and `CC(C)(C=O)OC(=O)c1cc([N+](=O)[O-])cc([N+](=O)[O-])c1`, with -8% (inactive).

In the case of `Cc1ccc(NC(=O)Oc2ccc3ccccc3c2)cc1NC(=O)Oc1ccc2ccccc2c1`, the growth inhibition was 4.9% (inactive).

With `CN1CCCC1c1cccnc1.O=C(O)c1ccccc1O.O=C([O-])c1ccccc1[OH2+].O=C([O-])c1ccccc1[OH2+].[Mn+2]` (stereo not given), the growth inhibition was -29% (inactive). Regarding `CCOC(=O)c1c(C)c2c(n1C)CCC(C(=O)OCC)C2=O` (stereo not given), the growth inhibition was 4.6% (inactive).

For `CC(C)C1CCC(=O)CC1`, the growth inhibition was 0.75% (inactive).

`CCS(=O)c1ncc2cnccn12` (stereo not given): the growth inhibition was 8.3% (inactive).

Consider `NC(N)=Nc1nc2ccc(Cl)cc2[nH]1`, for which the growth inhibition was -11.9% (inactive). Then `Cc1c(CCO)sc[n+]1CC(=O)c1ccccc1`, with 2.3% (inactive). On to `Fc1ccc(N=Cc2ccc(C=Nc3ccc(F)cc3)cc2)cc1`, for which the growth inhibition is 38% (inactive). `O=C(CC(=O)c1ccc(Cl)cc1)c1ccc(Cl)cc1`: the growth inhibition is 8.9% (inactive). The value for `O=[N+]([O-])CC1=CCCCC1` was -5.05% (inactive); that for `COC(=O)C(C(=O)C(=O)Nc1nc2ccc(OC)cc2s1)c1cnc2ccccc2n1` (stereo not given) was -7.5% (inactive); that for `O=c1oc2ccc(Cl)cc2c(OCCO)c1Cl` was -5.95% (inactive). Then `CCC(CC)OC(=O)Nc1cccc2ccccc12`, with 4.9% (inactive); and `CN1CCC(O)(C(C)(C)C)CC1`, with -3.7% (inactive). The value for `CCOC(=O)C(NNc1ccccc1)C(=O)C(F)(F)F` (stereo not given) was 1.35% (inactive); that for `CN(C)Cc1cc(N=Nc2ccc(Cl)cc2)ccc1O` was 36.5% (inactive). Turning to `CN(C)N=Nc1c(Cl)cccc1Cl`, the growth inhibition was 2.35% (inactive). The value for `CC(=O)Nc1cccc(C)n1` was -0.95% (inactive).

As to `CC(CCCSC(=N)N)SC(=N)N` (stereo not given), the growth inhibition was -2.2% (inactive). As for `Cc1ccc(S(=O)(=O)Nc2ccc(S(C)(=O)=O)cc2)cc1`, the growth inhibition was 3.85% (inactive). In the case of `COc1cc2c(cc1OC)-c1ccc3cc4c(cc3c1N(C)C2)OCO4`, the growth inhibition is -12.7% (inactive). On to `C=CCOC(=O)c1c(Cl)c(Cl)c(Cl)c(Cl)c1C(=O)O`, for which the growth inhibition is 14.1% (inactive).

Consider `O=C1NC(=O)C(c2ccc(Cl)cc2)N1` (stereo not given), for which the growth inhibition was -3.75% (inactive).

On to `O=C(O)CCCCCC1=CCCCC1`, for which the growth inhibition was 24.6% (inactive). The value for `CC(C)=CCC/C(C)=C\COC=O` was 13.8% (inactive); that for `COc1cccc(-c2nnc(-c3cccc(OC)c3)o2)c1` was 25.5% (inactive). As for `CCCCCCCCC(=O)OCC(=O)c1ccc(-c2ccccc2)cc1`, the growth inhibition was 3.3% (inactive). For the compound `CCCCCCCCCCCCCCCCCCCCCCBr`, the growth inhibition is -2.75% (inactive). The value for `C[Si](C)(C)C#CCOC=C1CC1` was -11.7% (inactive); that for `Cc1cc(Cl)ccc1N1C(=O)C(=O)C(c2nc3ccccc3s2)C(=O)C1=O` was 2.2% (inactive); that for `CCOC(=O)/C=C/SCCCC(=O)O` was -4.55% (inactive). For `Cc1cc(C)c(C(=O)c2cccc(Cl)c2)c(C)c1`, the growth inhibition was 34.4% (inactive).

For `O=NN(CCCl)C(=O)N(C1CCCCC1)C1CCCCC1`, the growth inhibition was 5% (inactive).
